# Test results: the supplement of paper PMC3334620
# In all, about 33,000 sequences were measured (“E-score (-0.5 to 0.5)”: median about -0.012, highest 2% from about 0.27 on). What follows is part of a selection rich in the highest values, with near analogues and random picks from the rest.
# Biological target: T1, Vhr1 (UniProt P40522)
# T1 sequence: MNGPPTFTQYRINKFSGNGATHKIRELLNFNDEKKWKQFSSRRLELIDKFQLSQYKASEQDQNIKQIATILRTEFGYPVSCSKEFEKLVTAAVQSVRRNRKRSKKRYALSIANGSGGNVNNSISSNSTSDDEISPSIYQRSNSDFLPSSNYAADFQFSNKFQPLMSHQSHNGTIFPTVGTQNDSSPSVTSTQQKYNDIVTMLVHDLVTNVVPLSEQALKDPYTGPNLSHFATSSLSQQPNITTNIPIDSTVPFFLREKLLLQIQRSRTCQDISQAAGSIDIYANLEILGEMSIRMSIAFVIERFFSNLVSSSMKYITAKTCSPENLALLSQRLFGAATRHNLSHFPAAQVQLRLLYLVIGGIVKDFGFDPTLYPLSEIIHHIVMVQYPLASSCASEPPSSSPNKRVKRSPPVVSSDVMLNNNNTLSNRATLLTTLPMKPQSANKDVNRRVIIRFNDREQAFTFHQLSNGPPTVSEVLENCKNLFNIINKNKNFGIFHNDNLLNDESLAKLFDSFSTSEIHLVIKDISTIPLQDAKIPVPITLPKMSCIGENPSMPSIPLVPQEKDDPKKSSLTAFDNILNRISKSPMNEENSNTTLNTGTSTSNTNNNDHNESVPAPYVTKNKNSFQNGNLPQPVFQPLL
# Assay: PBM E-score (8-mer binding enrichment) (E-score (-0.5 to 0.5)); higher = stronger / more preferred TF binding
# Conditions: protein concentration: 200 nM; construct: GST-full length
# Description: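 Universal 'all 10-mer' protein binding microarrays (Agilent AMADID 015681) probed with GST-tagged S. cerevisiae TFs (full-length or DBD) made by in vitro transcription/translation (PURExpress), about 100-200 nM. Bound TF was detected with fluorescent anti-GST. Each ungapped 8-mer (which stands for itself and its reverse complement) is scored by the PBM enrichment score (E-score), a modified Wilcoxon-Mann-Whitney statistic from -0.5 to +0.5, computed with the Universal PBM Analysis Suite. Scale: above 0.35 generally sequence-specific binding.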
row,Sequence,PBM E-score
1,ACCCGCGC,0.342
2,CATGGGTA,0.27
3,ACCCTATG,0.136
4,GCCACTCC,0.205
5,ATCACCCC,0.199
6,CGGAGGAC,0.00537
7,ACCAACAT,0.157
8,CACATGAG,0.065
9,GAAAGTCC,-0.317
10,CCCGACTA,0.206
11,GCCATGCC,0.00234
12,AGATGACT,0.435
13,GTCATGTA,0.141
14,AGGTGGAG,-0.191
15,ACAGGGAC,-0.138
16,GCTGGGAA,0.0455
17,ACTGATTC,0.283
18,AAGAGTCA,0.422
19,GCACCTGA,-0.00933
20,CGGTCATC,0.124
21,GAGTACCA,0.172
22,ATACATAT,0.367
23,CATGTCTA,0.0965
24,CGTCGAAG,0.0798
25,ACCATGTA,0.261

row,Sequence,PBM E-score
1,AGACACCG,0.21
2,AGTGCACA,0.0902
3,CCGACTCC,0.45
4,GTAGGCGA,0.097
5,AGAATTAA,-0.301
6,AGTGACGA,0.139
7,ACTCACCC,0.391
8,CGACCCAA,0.14
9,AGTCAGCG,0.347
10,GCCCCTCC,0.331
11,ATGATACC,0.124
12,CCGACTTA,-0.0517
13,CCTCGCCG,-0.118
14,ATTCGAGC,-0.0346
15,AAGACTAG,-0.209
16,GCTCCGAC,0.0683
17,CCGCATGA,0.146
18,GGCTGCCA,0.181
19,GCACCGAC,0.0173
20,CTGACTAA,0.359
21,GAAGATCA,-0.185
22,ACCCCAAT,-0.0588
23,GTGGCTCA,0.277
24,TAGTCAAA,0.117
25,CGAATCCC,0.00269

row,Sequence,PBM E-score
1,GGTGCACA,0.0381
2,CCCAACCC,0.118
3,ACTTGTTG,-0.0998
4,GGTAATGA,0.023
5,TCAGTTAA,-0.108
6,CTAGCGAC,-0.00899
7,TGGACACA,0.0645
8,ACATGTGA,0.0459
9,AAATCATT,-0.011
10,AGCCTGAC,-0.0744
11,ACCCACCG,0.256
12,AGCATCAG,0.0568
13,ACCACAAC,0.258
14,AAGCTGGC,-0.163
15,ACACACCA,0.282
16,GATTCCGA,0.287
17,AATCATCA,0.374
18,AGTCGGTA,-0.0272
19,CGCACCAG,0.302
20,ATTAGTTG,0.0201
21,AACTAGTT,-0.125
22,GAGTTAGA,-0.0441
23,AACCCTGA,0.286
24,ACACGGAA,-0.0284
25,AGAGTCCC,-0.205

row,Sequence,PBM E-score
1,CATGATAA,0.108
2,GCCGCCCC,0.0606
3,CTCACATA,0.186
4,ATTATTGA,0.036
5,GAGTCAAA,0.312
6,ACCAGTCT,0.0104
7,GGTCGCAC,0.0284
8,ATGATTCC,0.445
9,CTCTTCAG,-0.0887
10,CTCCCCCC,-0.0954
11,ACCATGAA,0.276
12,AATCAGAC,0.201
13,CTGGGTAC,0.196
14,ACTATCTA,0.184
15,GCAGCGAC,0.167
16,AGGAGTCC,0.165
17,ATGAACCA,0.294
18,AACGAAGG,-0.252
19,ACCCACAT,0.271
20,CTCACACC,0.0809
21,ACTGATCC,0.0497
22,GACTGGCA,-0.0149
23,ACACCTGC,0.0726
24,CCAGTGGA,-0.118
25,GCACAAGC,0.0452

row,Sequence,PBM E-score
1,AGAATACT,0.0167
2,ACCGCGGG,0.312
3,AGTCGGCC,0.278
4,AAACACAT,0.252
5,CAATCAGC,0.193
6,CCCTCTAC,-0.113
7,ATCACACC,0.288
8,ATTGGCCG,-0.13
9,ACACTGCA,0.0651
10,ACTTCTGG,-0.04
11,AAGCCATT,0.0335
12,ACATGTGC,0.117
13,GCTCTCAA,-0.0323
14,GAGTCGGC,0.411
15,CACGCGTA,-0.0315
16,CCGAACCA,0.0572
17,AATAGGGC,-0.124
18,ACCCGCGT,0.00191
19,ATTATACG,0.303
20,GTGCGCGA,0.0151
21,ACTCATTC,0.367
22,TAGGAAAA,-0.22
23,AATCAGGG,0.133
24,ACTGAGTA,0.263
25,GAATCGAC,-0.005

row,Sequence,PBM E-score
1,AGGATGAG,0.225
2,AGAGTCAA,0.112
3,CGTCCTAG,-0.181
4,GACTCCTA,0.384
5,CAGAGTGA,0.0508
6,AGCTAAAG,-0.21
7,GCTGACAA,-0.0645
8,GGTCATGA,0.239
9,CATGAGCC,0.159
10,CGTCAGCA,-0.11
11,ACAGGAGG,-0.164
12,ACTGAGCC,0.219
13,CGCTGCCA,-0.0656
14,ACAGTGGA,-0.0091
15,CTTTGGCC,-0.254
16,CATGAGCA,0.125
17,GACAGACC,-0.067
18,AATCAATC,0.186
19,ATCAGGCC,-0.0546
20,AATCAACA,0.303
21,AACTCACA,0.202
22,ACCCATGC,0.273
23,ACCAGCGT,0.0656
24,CGTCACTA,0.0865
25,GATCATGA,0.197

row,Sequence,PBM E-score
1,CCGGCCGC,-0.048
2,AGCAAGGG,-0.0155
3,CATTCACC,0.0887
4,GTGAATGA,0.0662
5,GAAGAGTC,0.194
6,CATGTATA,0.28
7,AGGCTACA,0.0844
8,GCGAATCA,0.345
9,TCCCGCCA,0.0546
10,CACTCCTC,0.183
11,AACGAGTC,0.278
12,CTAGAAAC,-0.252
13,AGTCACCA,0.426
14,GGTCATTA,-0.0362
15,GTGGACCA,0.0132
16,ATGACCCA,0.362
17,AGCTGTAC,0.016
18,AGATCTGC,-0.0821
19,CCCCTCCC,0.171
20,CACTACTC,0.205
21,AGGGCTCG,-0.079
22,CCATTCAG,-0.0511
23,ACGCCTTG,-0.0936
